# Where “and” joins values, the source holds several entries; their conditions need not be identical. Equal entries are not always repeated. Out of some 5,500 compounds screened, about 2,000 (36%) were called active. Roughly 18% stayed inconclusive and do not appear here. The list shows a part of the results. A number with no mark means an inactive call. Cut-off read from the data, not from the text of the source: active = normalized growth mostly below about 0.91 (no sharp cut-off); inconclusive = no clear call, values can overlap the other calls; inactive = mostly above about 0.92.
# Experiment: chemical genetic growth profiling, strain panel (AID 1159580);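 note: tested at 20 µM; growth read once vehicle control cultures reached saturation at 30 °C; 1 = growth at the plate median or of vehicle wells; lower values mean less growth of the strain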
# Conditions: S. cerevisiae deletion strains, growth OD
smiles,measurement,setting,value
COc1ccc(C(=O)CC(=O)c2ccc(C(C)(C)C)cc2)cc1,normalized growth,"locus YAL013W, strain DEP1, active compounds read low",0.998
same,normalized growth,"locus YAL021C, strain ccr4, active compounds read low",0.999
same,normalized growth,"locus YAL026C, strain drs2, active compounds read low",0.996
same,normalized growth,"locus YAL030W, strain snc1, active compounds read low",0.993
same,normalized growth,"locus YBL061C, strain skt5, active compounds read low",0.99
same,normalized growth,"locus YBR009C, strain hhf1, active compounds read low",0.976
same,normalized growth,"locus YBR021W, strain FUR4, active compounds read low",0.979
same,normalized growth,"locus YBR023C, strain chs3, active compounds read low",0.987
same,normalized growth,"locus YBR171W, strain sec66, active compounds read low",1.03
same,normalized growth,"locus YBR229C, strain ROT2, active compounds read low",0.997
same,normalized growth,"locus YBR231C, strain swc5, active compounds read low",0.997
same,normalized growth,"locus YBR279W, strain paf1, active compounds read low",0.991
same,normalized growth,"locus YCL011C, strain gbp2, active compounds read low",0.995
same,normalized growth,"locus YCL016C, strain dcc1, active compounds read low",0.984
same,normalized growth,"locus YCL029C, strain bik1, active compounds read low",1.01
same,normalized growth,"locus YCL069W, strain vba3, active compounds read low",0.993
same,normalized growth,"locus YCR088W, strain abp1, active compounds read low",0.99
same,normalized growth,"locus YDL005C, strain med2, active compounds read low",0.983
same,normalized growth,"locus YDL035C, strain GPR1, active compounds read low",0.954
same,normalized growth,"locus YDL040C, strain nat1, active compounds read low",0.98
same,normalized growth,"locus YDL074C, strain BRE1, active compounds read low",0.933
same,normalized growth,"locus YDL101C, strain DUN1, active compounds read low",0.99
same,normalized growth,"locus YDL134C, strain PPH21, active compounds read low",1.01
same,normalized growth,"locus YDL185W, strain tfp1, active compounds read low",1
same,normalized growth,"locus YDL192W, strain arf1, active compounds read low",1
same,normalized growth,"locus YDR001C, strain nth1, active compounds read low",0.995
same,normalized growth,"locus YDR069C, strain doa4, active compounds read low",0.989
same,normalized growth,"locus YDR101C, strain arx1, active compounds read low",1
same,normalized growth,"locus YDR137W, strain rgp1, active compounds read low",0.918
same,normalized growth,"locus YDR150W, strain NUM1, active compounds read low",0.999
same,normalized growth,"locus YDR159W, strain sac3, active compounds read low",1.01
same,normalized growth,"locus YDR162C, strain NBP2, active compounds read low",0.851
same,normalized growth,"locus YDR195W, strain ref2",1.01
same,normalized growth,"locus YDR297W, strain sur2, active compounds read low",1
same,normalized growth,"locus YDR318W, strain mcm21, active compounds read low",0.994
same,normalized growth,"locus YDR334W, strain swr1, active compounds read low",1.02
same,normalized growth,"locus YDR335W, strain msn5, active compounds read low",1
same,normalized growth,"locus YDR388W, active compounds read low",1.01
same,normalized growth,"locus YDR392W, strain spt3, active compounds read low",1.02
same,normalized growth,"locus YDR502C, strain sam2, active compounds read low",1.01
same,normalized growth,"locus YEL003W, strain gim4, active compounds read low",0.992
same,normalized growth,"locus YEL037C, strain rad23, active compounds read low",0.992
same,normalized growth,"locus YEL061C, strain CIN8 (second series), active compounds read low",0.976
same,normalized growth,"locus YEL061C, strain CIN8, active compounds read low",0.96
same,normalized growth,"locus YER015W, strain faa2, active compounds read low",0.997
same,normalized growth,"locus YER016W, strain bim1, active compounds read low",0.983
same,normalized growth,"locus YER110C, active compounds read low",1.01
same,normalized growth,"locus YER111C, strain swi4, active compounds read low",0.995
same,normalized growth,"locus YER155C, strain BEM2 (second series), active compounds read low",1.01
same,normalized growth,"locus YER155C, strain BEM2, active compounds read low",0.94
same,normalized growth,"locus YER167W, strain BCK2, active compounds read low",0.987
same,normalized growth,"locus YFR010W, strain ubp6, active compounds read low",1
same,normalized growth,"locus YGL078C, strain dbp3, active compounds read low",0.996
same,normalized growth,"locus YGL086W, strain mad1, active compounds read low",0.991
same,normalized growth,"locus YGL167C, strain pmr1, active compounds read low",0.982
same,normalized growth,"locus YGL173C, strain kem1, active compounds read low",0.989
same,normalized growth,"locus YGL227W, strain vid30, active compounds read low",0.982
same,normalized growth,"locus YGL240W, strain doc1, active compounds read low",0.986
same,normalized growth,"locus YGL248W, strain PDE1, active compounds read low",0.986
same,normalized growth,"locus YGL253W, strain hxk2, active compounds read low",0.99
same,normalized growth,"locus YGR078C, strain PAC10, active compounds read low",0.931
same,normalized growth,"locus YGR135W, strain pre9, active compounds read low",0.997
same,normalized growth,"locus YGR229C, strain SMI1, active compounds read low",0.83
same,normalized growth,"locus YGR252W, strain gcn5, active compounds read low",1.02
same,normalized growth,"locus YHR013C, strain ard1, active compounds read low",0.945
same,normalized growth,"locus YHR027C, strain rpn1, active compounds read low",0.992
same,normalized growth,"locus YHR030C, strain SLT2, active compounds read low",0.929 and 0.981
same,normalized growth,"locus YHR079C, strain IRE1 (second series), active compounds read low",1
same,normalized growth,"locus YHR079C, strain IRE1, active compounds read low",0.984
same,normalized growth,"locus YHR094C, strain hxt1, active compounds read low",1
same,normalized growth,"locus YHR129C, strain ARP1, active compounds read low",1
same,normalized growth,"locus YHR142W, strain chs7, active compounds read low",0.956
same,normalized growth,"locus YHR200W, strain rpn10, active compounds read low",1
same,normalized growth,"locus YIL066C, strain RNR3, active compounds read low",0.992
same,normalized growth,"locus YIL073C, strain SPO22, active compounds read low",0.872
same,normalized growth,"locus YIL125W, strain kgd1, active compounds read low",0.993
same,normalized growth,"locus YIR030C, strain dcg1, active compounds read low",0.998
same,normalized growth,"locus YJL092W, strain hpr5, active compounds read low",0.993
same,normalized growth,"locus YJL095W, strain BCK1 (second series), active compounds read low",0.967
same,normalized growth,"locus YJL095W, strain BCK1, active compounds read low",0.958 and 0.995
same,normalized growth,"locus YJL115W, strain asf1, active compounds read low",1.01
same,normalized growth,"locus YJL129C, strain trk1, active compounds read low",0.918
same,normalized growth,"locus YJL134W, strain LCB3, active compounds read low",1
same,normalized growth,"locus YJL154C, strain vps35, active compounds read low",0.993
same,normalized growth,"locus YJL164C, strain tpk1, active compounds read low",0.913 (active)
same,normalized growth,"locus YJL166W, strain qcr8, active compounds read low",0.976
same,normalized growth,"locus YJL168C, strain set2, active compounds read low",1
same,normalized growth,"locus YJL187C, strain SWE1 (second series), active compounds read low",1.01
same,normalized growth,"locus YJL187C, strain SWE1, active compounds read low",1
same,normalized growth,"locus YJR043C, strain POL32, active compounds read low",1
same,normalized growth,"locus YJR066W, strain TOR1, active compounds read low",0.97
